This note sets out measurements from publication PMC9911399, “Two distinct binding modes provide the RNA-binding protein RbFox with extraordinary sequence specificity”.

Numbering of substitutions follows the chain as printed; changes in the protein carry UniProt numbers. In all, about 16,000 sequences were measured (“ka relative to ugcaugu”: median about 0.096, highest 2% from about 0.35 on). The sample as a whole holds a higher share of the highest values than the screen did.

The chains are these.
B1: CUUACUC (DNA:RNA)
RNA: GGGAGACCGGAAUUCAGAUUGUCCCUUACUCUUAAAUCCCGUCGUAGCCACCA
DNA 1: CAATCTGAATTCCGGTCTCCC
DNA 2: TGGTGGCTACGACGGGATT
B2: AACUUUU (DNA:RNA)
RNA: B1 RNA with C25A, U26A, U27C, A28U, C29U, C31U
DNA 1: CAATCTGAATTCCGGTCTCCC
DNA 2: TGGTGGCTACGACGGGATT
B3: AGUUUGA (DNA:RNA)
RNA: B1 RNA with C25A, U26G, A28U, C29U, U30G, C31A
DNA 1: CAATCTGAATTCCGGTCTCCC
DNA 2: TGGTGGCTACGACGGGATT
B4: UCUACAC (DNA:RNA)
RNA: B1 RNA with C25U, U26C, U30A
DNA 1: CAATCTGAATTCCGGTCTCCC
DNA 2: TGGTGGCTACGACGGGATT
B5: CAUCGCC (DNA:RNA)
RNA: B1 RNA with U26A, A28C, C29G, U30C
DNA 1: CAATCTGAATTCCGGTCTCCC
DNA 2: TGGTGGCTACGACGGGATT
B6: UACCUUG (DNA:RNA)
RNA: B1 RNA with C25U, U26A, U27C, A28C, C29U, C31G
DNA 1: CAATCTGAATTCCGGTCTCCC
DNA 2: TGGTGGCTACGACGGGATT
B7: UUUAACG (DNA:RNA)
RNA: B1 RNA with C25U, C29A, U30C, C31G
DNA 1: CAATCTGAATTCCGGTCTCCC
DNA 2: TGGTGGCTACGACGGGATT
B8: GGUCAAC (DNA:RNA)
RNA: B1 RNA with C25G, U26G, A28C, C29A, U30A
DNA 1: CAATCTGAATTCCGGTCTCCC
DNA 2: TGGTGGCTACGACGGGATT
B9: AUAUCUA (DNA:RNA)
RNA: B1 RNA with C25A, U27A, A28U, C31A
DNA 1: CAATCTGAATTCCGGTCTCCC
DNA 2: TGGTGGCTACGACGGGATT
B10: CCGUAUG (DNA:RNA)
RNA: B1 RNA with U26C, U27G, A28U, C29A, C31G
DNA 1: CAATCTGAATTCCGGTCTCCC
DNA 2: TGGTGGCTACGACGGGATT
B11: GUAUGUU (DNA:RNA)
RNA: B1 RNA with C25G, U27A, A28U, C29G, C31U
DNA 1: CAATCTGAATTCCGGTCTCCC
DNA 2: TGGTGGCTACGACGGGATT
B12: GUUUAUG (DNA:RNA)
RNA: B1 RNA with C25G, A28U, C29A, C31G
DNA 1: CAATCTGAATTCCGGTCTCCC
DNA 2: TGGTGGCTACGACGGGATT
B13: GGGGGUA (DNA:RNA)
RNA: B1 RNA with C25G, U26G, U27G, A28G, C29G, C31A
DNA 1: CAATCTGAATTCCGGTCTCCC
DNA 2: TGGTGGCTACGACGGGATT
B14: UAGUAAA (DNA:RNA)
RNA: GGGAGACCGGAAUUCAGAUUGUCCUAGUAAAUUAAAUCCCGUCGUAGCCACCA
DNA 1: CAATCTGAATTCCGGTCTCCC
DNA 2: TGGTGGCTACGACGGGATT
B15: CCAUAUG (DNA:RNA)
RNA: B1 RNA with U26C, U27A, A28U, C29A, C31G
DNA 1: CAATCTGAATTCCGGTCTCCC
DNA 2: TGGTGGCTACGACGGGATT
B16: CCCUAUG (DNA:RNA)
RNA: B1 RNA with U26C, U27C, A28U, C29A, C31G
DNA 1: CAATCTGAATTCCGGTCTCCC
DNA 2: TGGTGGCTACGACGGGATT
B17: GGGUAGA (DNA:RNA)
RNA: B14 RNA with U25G, A26G, A30G
DNA 1: CAATCTGAATTCCGGTCTCCC
DNA 2: TGGTGGCTACGACGGGATT
B18: GUUAUGU (DNA:RNA)
RNA: B1 RNA with C25G, C29U, U30G, C31U
DNA 1: CAATCTGAATTCCGGTCTCCC
DNA 2: TGGTGGCTACGACGGGATT
B19: UAGUAUG (DNA:RNA)
RNA: B14 RNA with A30U, A31G
DNA 1: CAATCTGAATTCCGGTCTCCC
DNA 2: TGGTGGCTACGACGGGATT
B20: GGGUAUG (DNA:RNA)
RNA: B14 RNA with U25G, A26G, A30U, A31G
DNA 1: CAATCTGAATTCCGGTCTCCC
DNA 2: TGGTGGCTACGACGGGATT
B21: UAGUAUC (DNA:RNA)
RNA: B14 RNA with A30U, A31C
DNA 1: CAATCTGAATTCCGGTCTCCC
DNA 2: TGGTGGCTACGACGGGATT
B22: UAUCAUA (DNA:RNA)
RNA: B14 RNA with G27U, U28C, A30U
DNA 1: CAATCTGAATTCCGGTCTCCC
DNA 2: TGGTGGCTACGACGGGATT
B23: GAAGCUA (DNA:RNA)
RNA: B1 RNA with C25G, U26A, U27A, A28G, C31A
DNA 1: CAATCTGAATTCCGGTCTCCC
DNA 2: TGGTGGCTACGACGGGATT
B24: CAGCUCU (DNA:RNA)
RNA: B14 RNA with U25C, U28C, A29U, A30C, A31U
DNA 1: CAATCTGAATTCCGGTCTCCC
DNA 2: TGGTGGCTACGACGGGATT
B25: GUAUCAG (DNA:RNA)
RNA: B1 RNA with C25G, U27A, A28U, U30A, C31G
DNA 1: CAATCTGAATTCCGGTCTCCC
DNA 2: TGGTGGCTACGACGGGATT
B26: AGUCGCC (DNA:RNA)
RNA: B1 RNA with C25A, U26G, A28C, C29G, U30C
DNA 1: CAATCTGAATTCCGGTCTCCC
DNA 2: TGGTGGCTACGACGGGATT
B27: UCGGAGC (DNA:RNA)
RNA: B14 RNA with A26C, U28G, A30G, A31C
DNA 1: CAATCTGAATTCCGGTCTCCC
DNA 2: TGGTGGCTACGACGGGATT
B28: AACUUUG (DNA:RNA)
RNA: B14 RNA with U25A, G27C, A29U, A30U, A31G
DNA 1: CAATCTGAATTCCGGTCTCCC
DNA 2: TGGTGGCTACGACGGGATT
B29: AAGUAUG (DNA:RNA)
RNA: B14 RNA with U25A, A30U, A31G
DNA 1: CAATCTGAATTCCGGTCTCCC
DNA 2: TGGTGGCTACGACGGGATT
B30: AAGUAUC (DNA:RNA)
RNA: B14 RNA with U25A, A30U, A31C
DNA 1: CAATCTGAATTCCGGTCTCCC
DNA 2: TGGTGGCTACGACGGGATT
B31: AGGUAGC (DNA:RNA)
RNA: B14 RNA with U25A, A26G, A30G, A31C
DNA 1: CAATCTGAATTCCGGTCTCCC
DNA 2: TGGTGGCTACGACGGGATT
B32: AGGUAUC (DNA:RNA)
RNA: B14 RNA with U25A, A26G, A30U, A31C
DNA 1: CAATCTGAATTCCGGTCTCCC
DNA 2: TGGTGGCTACGACGGGATT
B33: CAUAUGU (DNA:RNA)
RNA: B1 RNA with U26A, C29U, U30G, C31U
DNA 1: CAATCTGAATTCCGGTCTCCC
DNA 2: TGGTGGCTACGACGGGATT
B34: AAGUAAA (DNA:RNA)
RNA: B14 RNA with U25A
DNA 1: CAATCTGAATTCCGGTCTCCC
DNA 2: TGGTGGCTACGACGGGATT
B35: CUUAUGU (DNA:RNA)
RNA: B1 RNA with C29U, U30G, C31U
DNA 1: CAATCTGAATTCCGGTCTCCC
DNA 2: TGGTGGCTACGACGGGATT
B36: CCCGGUA (DNA:RNA)
RNA: B1 RNA with U26C, U27C, A28G, C29G, C31A
DNA 1: CAATCTGAATTCCGGTCTCCC
DNA 2: TGGTGGCTACGACGGGATT
B37: CGGUAUG (DNA:RNA)
RNA: B14 RNA with U25C, A26G, A30U, A31G
DNA 1: CAATCTGAATTCCGGTCTCCC
DNA 2: TGGTGGCTACGACGGGATT
B38: CGUAUGU (DNA:RNA)
RNA: B1 RNA with U26G, C29U, U30G, C31U
DNA 1: CAATCTGAATTCCGGTCTCCC
DNA 2: TGGTGGCTACGACGGGATT
B39: GGUAUCG (DNA:RNA)
RNA: B1 RNA with C25G, U26G, C29U, U30C, C31G
DNA 1: CAATCTGAATTCCGGTCTCCC
DNA 2: TGGTGGCTACGACGGGATT
B40: AGGUAUG (DNA:RNA)
RNA: B14 RNA with U25A, A26G, A30U, A31G
DNA 1: CAATCTGAATTCCGGTCTCCC
DNA 2: TGGTGGCTACGACGGGATT

The target of this test is T1, RBFOX1 RRM RbFoxmut (Fox-RRM*) (Homo sapiens, UniProt Q9NWB1 109-208, R118D;E147R;N151S;E152T).
T1 sequence: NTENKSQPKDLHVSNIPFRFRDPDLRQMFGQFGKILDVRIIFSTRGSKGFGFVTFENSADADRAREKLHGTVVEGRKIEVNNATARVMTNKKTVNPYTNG
The test can be described thus: EMSA; HiTS-Eq, 1 nM pool, 10 min; buffer printed only for the single-RNA assays: 10 mM Tris pH 7.5, 150 mM NaCl, 3.4 mM EDTA, 0.001% NP-40, 30 C. The conditions noted are these: tags: His6 N-terminal (pET28a); label: 5' 32P. Put shortly: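 Purified RbFox RRM (wild type or mutant) was equilibrated for 10 min in 50 µL with 1 nM of a 5′-radiolabelled pool of RNA with 7 randomized nucleotides, its flanks annealed to DNA oligonucleotides, across increasing protein concentrations. Free RNA was separated by 8% native PAGE, excised, reverse-transcribed, PCR-barcoded and sequenced on an Illumina HiSeq 2500. Relative association constants came from read-count changes of each variant against the control reaction, normalised to the cognate motif.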
For orientation: In EMSA bound probe runs differently from free probe, usually more slowly.
On to B1, for which the binding signal was 0.0513 KA relative to UGCAUGU. Under B2 stands 0.0643 KA relative to UGCAUGU. For the molecule B3, the binding signal was 0.169 KA relative to UGCAUGU.

B4: the binding signal is 0.0553 KA relative to UGCAUGU.

In the case of B5, the binding signal was 0.125 KA relative to UGCAUGU.

B6: the binding signal is 0.1 KA relative to UGCAUGU.

On to B7, for which the binding signal is 0.112 KA relative to UGCAUGU. As for B8, the binding signal is 0.052 KA relative to UGCAUGU. With B9, the binding signal is 0.124 KA relative to UGCAUGU.

Regarding B10, the binding signal was 0.534 KA relative to UGCAUGU. Take B11: the binding signal is 0.497 KA relative to UGCAUGU. For the molecule B12, the binding signal is 0.172 KA relative to UGCAUGU. Regarding B13, the binding signal is 0.137 KA relative to UGCAUGU. As to B14, the binding signal is 0.117 KA relative to UGCAUGU. With B15, the binding signal was 0.123 KA relative to UGCAUGU. Under B16 stands 0.101 KA relative to UGCAUGU; under B17, 0.134 KA relative to UGCAUGU. B18: the binding signal was 0.268 KA relative to UGCAUGU. With B19, the binding signal is 0.674 KA relative to UGCAUGU. On to B20, for which the binding signal was 0.93 KA relative to UGCAUGU. Regarding B21, the binding signal was 0.183 KA relative to UGCAUGU.

Take B22: the binding signal was 0.0784 KA relative to UGCAUGU. With B23, the binding signal was 0.0968 KA relative to UGCAUGU. The result for B24 reads 0.0953 KA relative to UGCAUGU.

With B25, the binding signal is 0.229 KA relative to UGCAUGU. Take B26: the binding signal is 0.0636 KA relative to UGCAUGU. In the case of B27, the binding signal was 0.0837 KA relative to UGCAUGU. For the molecule B28, the binding signal was 0.0853 KA relative to UGCAUGU. For B29, the binding signal was 0.498 KA relative to UGCAUGU. On to B30, for which the binding signal is 0.151 KA relative to UGCAUGU. Take B31: the binding signal was 0.114 KA relative to UGCAUGU. For B32, the binding signal was 0.191 KA relative to UGCAUGU. B33: the binding signal is 0.149 KA relative to UGCAUGU. B34: the binding signal was 0.124 KA relative to UGCAUGU. As to B35, the binding signal is 0.158 KA relative to UGCAUGU. The result for B36 reads 0.111 KA relative to UGCAUGU. The result for B37 reads 0.885 KA relative to UGCAUGU.

Take B38: the binding signal is 0.554 KA relative to UGCAUGU. As for B39, the binding signal is 0.348 KA relative to UGCAUGU. The result for B40 reads 1.01 KA relative to UGCAUGU.
